High-throughput results as filed in PubChem.
In the library only some 1.9% were active in any assay of this set; here they are far more common.
GLD-1 TGE inh: GLD-1-TGE RNA interaction inhibition (C. elegans); purified GLD-1 + fluorescein TGE RNA, fluorescence polarization; actives 0.44% (n = 320,000); AID 2280; inhibition, % at 5.96 µM;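 active means percent inhibition above a per-plate cutoff, the plate mean of test compounds plus 3 SD, cut at about 30% in these data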;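 further: 0% = DMSO wells with GLD-1 and probe and 100% = wells lacking GLD-1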
LANA-H2A inh: blocks KSHV LANA binding to histone H2A/H2B; actives 0.6% (n = 320,000); inhibition, % (concentration not given with the values); Q9QR71; cell-free LANA-H2A/H2B peptide, fluorescence polarization; AID 2629; in the data active means inhibition mostly above about 10%, no sharp cut-off; inactive means mostly below about 6.7%
Target sequence (Q9QR71 whole entry, looked up): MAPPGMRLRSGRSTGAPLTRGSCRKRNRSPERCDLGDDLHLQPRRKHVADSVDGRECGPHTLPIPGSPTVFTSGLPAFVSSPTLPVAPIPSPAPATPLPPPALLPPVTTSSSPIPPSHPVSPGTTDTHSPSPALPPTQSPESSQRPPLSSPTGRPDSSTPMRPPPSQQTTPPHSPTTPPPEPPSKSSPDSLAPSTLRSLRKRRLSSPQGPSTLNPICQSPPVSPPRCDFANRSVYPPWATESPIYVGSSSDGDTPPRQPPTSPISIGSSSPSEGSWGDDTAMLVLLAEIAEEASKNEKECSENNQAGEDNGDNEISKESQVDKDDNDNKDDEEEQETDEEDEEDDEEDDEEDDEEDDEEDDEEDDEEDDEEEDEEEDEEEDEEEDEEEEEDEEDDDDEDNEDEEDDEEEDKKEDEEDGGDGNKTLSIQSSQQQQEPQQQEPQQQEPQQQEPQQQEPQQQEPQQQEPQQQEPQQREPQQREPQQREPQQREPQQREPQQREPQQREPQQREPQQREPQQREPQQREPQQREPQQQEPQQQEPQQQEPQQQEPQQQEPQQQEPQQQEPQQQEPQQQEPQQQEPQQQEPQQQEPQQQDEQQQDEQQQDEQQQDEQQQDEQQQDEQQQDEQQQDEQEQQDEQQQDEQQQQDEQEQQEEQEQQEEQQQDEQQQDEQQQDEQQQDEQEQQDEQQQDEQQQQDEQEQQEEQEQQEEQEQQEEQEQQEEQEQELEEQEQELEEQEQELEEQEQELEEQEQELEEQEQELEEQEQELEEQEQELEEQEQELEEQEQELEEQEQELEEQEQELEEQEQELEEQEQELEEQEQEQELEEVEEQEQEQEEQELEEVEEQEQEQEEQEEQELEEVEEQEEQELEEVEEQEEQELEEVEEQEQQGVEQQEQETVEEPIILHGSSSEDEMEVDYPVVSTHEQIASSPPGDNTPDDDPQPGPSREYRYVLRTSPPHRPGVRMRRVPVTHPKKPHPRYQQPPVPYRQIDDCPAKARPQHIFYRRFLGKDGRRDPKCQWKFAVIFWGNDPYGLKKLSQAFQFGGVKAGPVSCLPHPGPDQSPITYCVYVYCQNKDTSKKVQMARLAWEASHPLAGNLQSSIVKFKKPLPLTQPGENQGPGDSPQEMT
Bcl-xL primary: inhibitors of human Bcl-xL; Q07817; GST-Bcl-xL / FITC-Bim BH3 peptide fluorescence polarization; inhibition, % at 10.9 µM; actives 0.7% (n = 320,000);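 active means inhibition above the mean of all tested compounds plus 3 SD, cutoff set per campaign, cut at about 30% in these data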;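 further: 0% = DMSO wells and 100% = unlabeled Bim-BH3 peptide competitor; inhibitors lower millipolarization by displacing the labeled peptide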
CR mimetic SO: caloric restriction mimetics inhibiting age-related superoxide in yeast. AID 2690. actives 0.18% (n = 330,000). superoxide response (% of plate mean), % at 10 µM. S. cerevisiae aged cells, superoxide DHE fluorescence; active compounds read low;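 active means superoxide response under a set limit, about three screen SD below normal, cut at about 65% in these data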;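 further: yeast aged for seven days with compound at 30 °C before DHE staining; 100% = average MFI of all compound-treated wells on the plate with controls excluded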
MEX-5 binding: C. elegans MEX-5 TCR-2 RNA binding activity | Q9XUB2 | MEX-5/FITC-TCR2 RNA binding, fluorescence polarization; active compounds read low | activity score (negative = inhibition of binding), % at 10 µM | actives 0.38% (n = 300,000) | AID 1832;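 active means inhibition past about -25% in most replicates, and total fluorescence under double the plate's negative control median, limit read from the data; inconclusive means replicates evenly split on the limit, or fluorescence at least double controls; inactive means too little inhibition in most replicates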;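 further: 0% = DMSO and -100% = 5 µM competing unlabeled TCR2 RNA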
MCL1-BIM inh: inhibitors of human MCL1 binding to BIM-BH3 peptide | actives 0.68% (n = 320,000) | GST-MCL1 / FITC-Bim-BH3 fluorescence polarization | Q07820 | inhibition, % at 10.9 µM;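 active means inhibition above the mean inhibition of all tested compounds plus 3 SD, set per campaign, cut at about 40% in these data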;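 further: 0% = DMSO wells and 100% = unlabeled Bim-BH3 peptide control; higher means more loss of mP so more displacement of Bim peptide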
Bcl-xL conf: counter-screen for MCL1 inhibitors: confirmation of human Bcl-xL inhibitors. shares compounds with MCL1-BIM inh. AID 2166. inhibition, % at 10.9 µM. GST-Bcl-xL / FITC-Bim BH3 peptide FP binding. actives 54% (n = 1,700);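 active means inhibition above a cutoff equal to the mean inhibition of all tested compounds plus 3 SD, cut at about 30% in these data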;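 further: 0% = DMSO wells and 100% = unlabeled Bim BH3 control peptide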
MCL1 inh confirm: confirmation of human MCL1 and BIM-BH3 interaction inhibitors | actives 61% (n = 1,700) | GST-MCL1 / FITC-Bim-BH3 fluorescence polarization | shares compounds with MCL1-BIM inh | inhibition, % at 10.9 µM | AID 2168;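 active means inhibition above the average of all tested compounds plus 3 SD, cut at about 40% in these data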;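 further: 0% = DMSO wells and 100% = unlabeled Bim-BH3 control peptide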
GLD-1 TGE cf: confirmation of C. elegans GLD-1 TGE RNA binding inhibitors; shares compounds with GLD-1 TGE inh; GLD-1/FL-TGE RNA fluorescence polarization, biochemical; inhibition, % at 5.96 µM; actives 10% (n = 550);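 active means average inhibition across triplicates above the hit cutoff set in the primary screen, cut at about 32% in these data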;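 further: 0% = GLD-1 with RNA probe and DMSO and 100% = wells lacking GLD-1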
An asterisk follows results filed as active; ? = inconclusive; . = not tested or not shown.

SMILES	GLD-1 TGE inh	LANA-H2A inh	Bcl-xL primary	CR mimetic SO	MEX-5 binding	MCL1-BIM inh	Bcl-xL conf	MCL1 inh confirm	GLD-1 TGE cf
COc1cccc(NC2CC(=O)N(CCc3ccccc3)C2=O)c1 (stereo unspecified)	-5.1	-0.1	-1.0	85.8	0.0	-3.0	.	.	.
O=C1CC(/C=C/c2ccccn2)=Nc2ccccc2N1	31.6*	-3.9	56.3*	125.4	0.4	53.4*	1.1	-1.2	-0.1
N#Cc1ccsc1NC(=O)CN1C(=O)NC2(CCCC2)C1=O	53.9*	5.4	65.5*	96.2	-6.5	70.8*	59.2*	94.2*	5.8
COCCCNC(=O)c1c(N)n(-c2ccc3c(c2)OCO3)c2nc3ccccc3nc12	49.1*	0.8	47.8*	95.9	-0.2	58.0*	7.2	2.4	-0.9
CCOc1ccc(N=C/C=C/c2ccccc2)c(O)c1	72.1*	1.7	83.8*	76.6	-3.6	87.2*	14.1	20.1	2.6
Cc1ccc(N2C(=O)NC(NS(=O)(=O)c3ccccc3)(C(F)(F)F)C2=O)cc1C (stereo unspecified)	4.6	-1.7	0.8	109.4	1.5	-5.3	.	.	.
Clc1ccc(-c2ccc(CNCc3ccccn3)o2)cc1	4.5	0.0	7.7	91.8	-11.3	10.8	.	.	.
COCCN1CN(S(=O)(=O)c2ccccc2)c2nc3ccccc3nc21	58.7*	6.7	62.0*	99.1	1.7	55.3*	30.5*	43.3*	13.3
O=C(NCC1COCCO1)c1ccc2nc(Cc3cccc(Cl)c3)oc2c1 (stereo unspecified)	1.6	-0.8	-2.7	108.1	5.9	0.8	.	.	.
Cc1ccc(CNCc2cc(Cl)ccc2O)cc1	11.0	3.7	-1.3	87.5	.	-9.9	.	.	.
CNc1nc2cc([N+](=O)[O-])c([N+](=O)[O-])cc2nc1NC	98.3*	6.5	89.6*	124.9	2.5	98.2*	11.6	6.6	8.0
CNC(=O)COC(=O)c1cc(-c2ccco2)nc2ccccc12	57.1*	4.5	95.9*	159.7	-3.6	121.2*	37.9*	75.5*	-3.0
C=C(C)[C@@H]1CCC2(C(=O)O)CC[C@]3(C)[C@H](CC[C@@H]4[C@@]5(C)CCC(=O)C(C)(C)[C@@H]5CC[C@]43C)[C@@H]12 (stereo partly specified)	-0.9	0.7	6.0	98.7	0.0	9.0	.	.	.
O=C1/C(=C\c2ccco2)NC(=S)N1c1ccccc1	55.0*	5.3	33.9*	102.1	-2.3	49.7*	13.5	16.5	-3.4
Cc1ccc(-n2c(C)nc3c(cnn3-c3ccc(C)c(C)c3)c2=O)cc1C	75.4*	-2.1	75.6*	103.6	-0.8	78.9*	13.9	6.7	-0.1
CC(C)CC1NC(=O)c2cc(Cl)ccc2-n2c1nc1cc(F)ccc1c2=O (stereo unspecified)	0.7	0.4	.	106.8	.	.	.	.	.
O=c1[nH]c(Nc2ccc(F)cc2)cc2ccccc12	66.1*	-0.9	54.3*	132.2	-14.7	66.3*	11.8	12.6	7.9
COc1ccc(C(=O)OCC(=O)c2c(N)n(C)c(=O)n(C)c2=O)c(OC)c1OC	-4.5	4.6	.	101.5	.	.	.	.	.
CCC(C)C(NC(=O)c1ccccc1)C(=O)Nc1ccc(S(=O)(=O)Nc2cc(C)nc(C)n2)cc1 (stereo unspecified)	-0.2	.	5.7	103.2	.	4.5	.	.	.
O=C(N/N=C/c1cc(Br)c(Br)o1)c1cccnc1	40.4*	4.1	93.9*	92.3	-11.6	126.1*	34.2*	44.3*	3.1
COc1ccc2c(c1)CCCC21NC(=O)N(CC(=O)NCc2cccs2)C1=O (stereo unspecified)	-0.7	0.8	.	104.9	.	.	.	.	.
CCC1CCCCN1C(=S)NC(=O)c1cccc([N+](=O)[O-])c1 (stereo unspecified)	-1.2	0.3	7.9	112.4	2.7	7.7	.	.	.
C=C1c2cccc(O)c2C(O)=C2C(=O)[C@]3(O)C(O)=C(C(N)=O)C(=O)[C@@H](N(C)C)[C@@H]3[C@@H](O)[C@H]12	36.4*	0.7	63.8*	90.2	-31.8*	107.5*	36.0*	86.7*	-1.8
O=c1[nH]c(Nc2ccccn2)cc2ccccc12	8.1	-0.5	11.9	106.6	-9.2	7.6	.	.	.
O=Cc1c(N2CCN(CCO)CC2)nc2ccccn2c1=O	41.4*	3.9	60.2*	101.8	-8.1	68.9*	54.5*	76.6*	8.2
SMILES	GLD-1 TGE inh	LANA-H2A inh	Bcl-xL primary	CR mimetic SO	MEX-5 binding	MCL1-BIM inh	Bcl-xL conf	MCL1 inh confirm	GLD-1 TGE cf
Cn1cnc(S(=O)(=O)Nc2ccccc2N2CCOCC2)c1	2.1	2.1	-1.0	105.7	-0.4	0.7	.	.	.
CCOc1ccc(NCC(=O)N/N=C/C=C/c2ccccc2)cc1	6.2	0.8	1.4	153.1	-0.2	-2.1	.	.	.
Cc1c(NC(=O)c2cc(S(=O)(=O)N3CCCCC3)ccc2Cl)c(=O)n(-c2ccccc2)n1C	-8.1	-2.9	.	80.0	.	.	.	.	.
CCN(C(=O)COC(=O)c1cc(-c2cccc3ccccc23)nc2ccccc12)C1CCS(=O)(=O)C1 (stereo unspecified)	38.6*	5.6	91.0*	126.2	.	97.7*	49.6*	73.5*	12.0
CCc1ccc(NC(=O)C2CCN(S(=O)(=O)c3cnc[nH]3)CC2)cc1	5.8	-4.0	4.9	103.3	-0.5	-2.3	.	.	.
CSc1nc2nc3c(cc2c(=O)n1-c1ccccc1C)COC(C)(C)C3	45.9*	0.9	57.1*	102.5	-0.5	59.3*	-4.4	-0.2	-6.3
Cc1ccc(-c2cc(-c3ccco3)c(C#N)c(=O)[nH]2)cc1	50.2*	8.2	78.7*	128.6	-40.1*	96.2*	26.1	53.1*	-13.8
CCC(=O)NCCn1ccc2ccccc21	0.4	5.3	1.8	92.6	-2.6	3.2	.	.	.
COc1ccc2c(Cl)c(C(=O)N/N=C/c3ccc4c(c3)OCO4)sc2c1	-14.3	1.3	-6.5	98.7	-2.0	-1.8	.	.	.
COc1ccc(NC(=O)Nc2cc(C)cc(C)c2)cn1	48.0*	-3.1	58.4*	118.2	-36.4*	58.0*	62.2*	79.5*	42.6*
CCOC(=O)N1CCc2[nH]c3ccc(C)cc3c2C1	52.8*	-1.2	65.8*	85.8	-6.2	62.5*	9.3	8.3	10.7
O=C1CCCC2=C1Sc1ccc(Cl)cc1N2	50.0*	11.7	69.4*	88.9	?	77.5*	63.6*	73.7*	11.4
CC(OC(=O)/C(C#N)=C/c1ccc(N(C)C)cc1)C(=O)NCc1ccco1 (stereo unspecified)	76.8*	5.2	110.6*	101.4	-2.9	128.8*	99.0*	141.9*	56.0*
